From PubChem BioAssay
MITF inh = MITF inhibitors, primary screen, biochemical, AlphaScreen, human | Microphthalmia-associated transcription factor (Homo sapiens), O75030 | AlphaScreen MITF homodimerization, bead proximity signal | inhibition, % at 2.6 µM | 650,000 compounds, 0.91% hits | AID 1259374, 2018; in the data active means inhibition above about 50%;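 further: 0% = vehicle wells with protein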
FBW7 activator = FBW7 E3 ligase activators, primary screen, biochemical, AlphaScreen, human; AlphaScreen FBW7–phospho-cyclin E peptide binding, activator screen; normalized activity (activation), % at 26.1 µM; F-box/WD repeat-containing protein 7 (Homo sapiens), Q969H0; AID 1259310, 2017; 650,000 compounds, 0.13% hits; in the data active means normalized activity above about 1.9%;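 further: purified mutant Fbw7 with reduced substrate affinity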
GPR151 ag = activators of human GPR151, primary screen, cell-based, PathHunter beta-arrestin, luminescence. G-protein coupled receptor 151 (Homo sapiens), Q8TDV0. PathHunter beta-arrestin GPR151 cells. activation, % at 11.2 µM. 650,000 compounds, 1% hits. AID 1508602, 2020; in the data active means activation above about 4.9%;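 further: 0% = median of compound wells and 100% = cells with positive control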
TEAD-YAP inh = TEAD-YAP interaction inhibition, primary screen, TEAD-YAP interaction inhibitor project, luminescence, HEK-TIYL cells; TEAD-Gal4/YAP UAS-luciferase luminescence; inhibition, % at 9.12 µM; 640,000 compounds, 1.4% hits; AID 1259422, 2018; in the data active means inhibition above about 32%;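 further: 0% = median of test compound wells and 100% = reference inhibitor wells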
GPR151 conf act = GPR151 activators, triplicate retest, confirmation, cell-based, PathHunter beta-arrestin, luminescence; shares compounds with GPR151 ag; GPR151 PathHunter beta-arrestin cells, 90 min; % of EA-reagent control over plate median; activation, % at 11.2 µM; 6,700 tested, under 10 active; AID 1508609, 2020;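 active means mean percent activation across replicates above the confirmation screen cutoff of 4.91%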
GPR119 ag = GPR119 activators in beta-arrestin cells, counter-screen for GPR151 activator project, cell-based, PathHunter beta-arrestin, luminescence, triplicate. activation, % at 11.2 µM. AID 1508611, 2020. shares compounds with GPR151 ag. 6,700 compounds, 0.3% hits. 90 min; 0 = compound-well median, 100 = enzyme-acceptor control;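 active means mean percent activation in the counterscreen above 29.09%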;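 further: counterscreen on off-target GPR119 to flag nonselective hits from the GPR151 activator screen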
Target sequence (Q8TDV5 whole entry, looked up): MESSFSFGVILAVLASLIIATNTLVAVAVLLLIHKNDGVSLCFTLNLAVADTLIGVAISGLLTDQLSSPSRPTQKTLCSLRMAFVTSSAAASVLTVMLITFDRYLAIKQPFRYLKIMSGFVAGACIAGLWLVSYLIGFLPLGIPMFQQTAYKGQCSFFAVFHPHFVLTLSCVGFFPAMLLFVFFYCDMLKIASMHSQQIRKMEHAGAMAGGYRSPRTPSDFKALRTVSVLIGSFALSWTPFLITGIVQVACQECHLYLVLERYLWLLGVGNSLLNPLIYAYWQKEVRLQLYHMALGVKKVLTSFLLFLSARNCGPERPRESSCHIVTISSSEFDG
* hit, by the source's call; / = not tested or not shown. A selection: hits, their analogues and other compounds. The true share with any hit is near 3.5%.

SMILES	MITF inh	FBW7 activator	GPR151 ag	TEAD-YAP inh	GPR151 conf act	GPR119 ag
O=C(c1ccco1)N1CCC(c2nc3c(nnn3Cc3ccccc3Cl)c(=O)[nH]2)CC1	5	1	5.7*	9	1	13
O=C(Cc1ccccc1)OCC(=O)C12CC3CC(CC(C3)C1)C2	-3	0	0	4	/	/
Cc1ccc(/C=N/NC(=O)c2n[nH]c3c2CCCC3)cc1	10	0	-1	18	/	/
FC(F)(F)c1ccc(Nc2nc(Nc3ccccc3)c3ncn(-c4ccsc4)c3n2)cc1	0	0	2	2	/	/
COc1cc(Nc2nc(Nc3ccccc3)c3ncn(-c4ccsc4)c3n2)cc(OC)c1OC	8	0	-2	4	/	/
CSc1ccc(CN2CCC(N3CCCCC3)CC2)cc1	13	0	0	-3	/	/
O=C1NC2(CCN(Cc3cccc4cccnc34)CC2)Oc2ccccc21	-7	0	0	-6	/	/
C1=CC2=C(CO1)OCc1c2[nH]c2ccc3ccccc3c12	4	0	1	-29	/	/
CSc1nsc(SC)c1NC(=O)OCC1CCCO1 (configuration not stated)	2	0	6.6*	3	0	-2
COc1ccc(-n2nc(C(=O)NCC(=O)Nc3ccc(F)cc3)c3ccccc3c2=O)cc1OC	-8	0	1	17	/	/
COC(=O)c1cccc(C(=O)N2CCC[C@@H]3CN(C(=O)C(C)C)CC[C@H]32)c1	5	0	7.1*	-6	0	11
CCC(C)C(=O)N1CCC(n2nccc2NC(=O)Nc2cccc(F)c2)CC1 (configuration not stated)	13	0	6.6*	-24	0	-10
Cc1[nH]c2ccccc2c1/C=N/Nc1ccccc1[N+](=O)[O-]	40	0	6.9*	-54	0	9
CCCS(=O)(=O)N1CCN(Cc2ccc(OC)cc2OC)CC1	35	0	-1	-7	/	/
O=[N+]([O-])c1ccccc1CNc1ccc(F)c(Cl)c1	7	0	5.9*	-10	0	0
Cn1cnc2cc(NCc3ccncc3)ccc21	21	0	-1	2	/	/
CC1=C(C(=O)OCc2ccc3c(c2)OCO3)C(c2cccc3ccccc23)NC(=O)N1 (configuration not stated)	4	0	-1	-2	/	/
Cc1ccc(N2C(=O)SC(Nc3ccc(F)cc3)C2=O)cc1 (configuration not stated)	7	0	5.4*	-14	0	-9
CCOC(=O)c1nnn(-c2nonc2N)c1CN1CCc2ccccc21	7	0	-1	-1	/	/
O=C(NN1C(=O)C2C3C=CC(C4CC34)C2C1=O)c1ccccc1 (configuration not stated)	3	0	-1	3	/	/
O=C(CN1C(=O)COc2ccccc21)Nc1cccc(F)c1	11	0	5.2*	-7	0	8
O=C(Cc1c(O)c2ccccc2[nH]c1=O)NCc1ccccn1	16	0	5.6*	4	0	6
CCOC(=O)CC(=O)N1CCc2nc(-c3cccnc3)nc(N3CCCCCC3)c2C1	9	0	7.1*	-9	-1	-11
Cc1ccc(S(=O)(=O)NCC2CCC(C(=O)N(C)CCC#N)CC2)cc1 (configuration not stated)	16	1	-1	5	/	/
COc1ccc(C(=O)O)cc1Nc1nc2ccccc2n2c(C)nnc12	6	0	0	4	/	/
SMILES	MITF inh	FBW7 activator	GPR151 ag	TEAD-YAP inh	GPR151 conf act	GPR119 ag
COc1ccc(/C=N/NC(=O)c2ccccc2O)cc1Cn1cc([N+](=O)[O-])cn1	0	0	-1	-8	/	/
O=C(C1CC=CCC1)N1CCCC(c2[nH]ncc2-c2ccncc2)C1 (configuration not stated)	2	0	1	1	/	/
CCN(CC)C(=O)C1CCCN(c2nc(NCCc3ccc(OC)cc3)c3ncn(Cc4ccc(C(F)(F)F)cc4)c3n2)C1 (configuration not stated)	-4	0	6.8*	-9	0	1
COc1cc(/C=N/NC(=O)COc2ccc(Cl)cc2Br)cc(OC)c1O	-23	0	1	-37	/	/
O=C(N/C(=C/c1ccc(F)cc1)C(=O)N1CCCCC1)c1ccco1	-8	0	6.6*	-2	0	2
CCOP(=O)(OCC)c1nc(-c2cccc([N+](=O)[O-])c2)oc1N1CCCCC1	3	0	11*	-5	1	5
CC(C)c1ccc(NS(=O)(=O)c2ccc3[nH]cc(C(=O)N4CCCC4)c(=O)c3c2)cc1	49	0	9.7*	-5	1	4
O=C(Nc1ccc2c(c1)OCO2)Nc1ccc(Br)cn1	10	0	6.5*	-81	0	-5
CC(C)c1ccc(N2C(=O)NC(=O)/C(=C/c3ccc([N+](=O)[O-])o3)C2=O)cc1	18	0	-2	4	/	/
O=C(NC1CC1)c1cccc(-n2ccc3ccccc32)c1	-2	0	0	-15	/	/
O=C(CSc1nc(Nc2ccc(F)c(F)c2)c2ccccc2n1)NCC1CCCO1 (configuration not stated)	6	0	-1	0	/	/
CN(C)/C=C/C=C1\CCc2ccccc2C1=O	20	0	0	-3	/	/
Cc1ccc(C(=O)c2c(O)cc(-c3ccc(C)cc3)oc2=O)cc1	5	0	1	7	/	/
CCC(C)NCCOc1ccc([N+](=O)[O-])cc1 (configuration not stated)	-14	0	6.6*	5	0	6
Cn1c(=O)[nH]c(=O)c2c1nc(N1CCN(c3cccc(Cl)c3)CC1)n2Cc1ccccc1	-15	0	5.3*	1	2	6
O=C(COc1ccccc1Br)NC1CCCCC1	-9	0	1	-62	/	/
CC1CCCC(C)N1c1nnc(NC(=O)Nc2ccc(F)cc2)s1 (configuration not stated)	4	0	5.3*	-23	0	-12
CCOc1ccc(S(=O)(=O)N(CC(=O)NCCSc2ccccc2)c2ccccc2)cc1	3	0	5.7*	7	2	21
COc1ccc(NC(=O)c2sc(=S)[nH]c2N)cc1	-4	0	5.0*	-31	-1	-12
FC(F)(F)c1ccc(Cn2cnc3c(NC4CCN(Cc5ccccc5)CC4)nc(Nc4ccc(C(F)(F)F)cc4)nc32)cc1	5	0	5.9*	-5	-1	-8
